PubChem BioAssay (NCI)
Compounds without any hit were thinned out: in the full panel of roughly 83,000, 20% have a hit.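 Negative percent growth values reflect cell death: -40 means 40% of the cells present at the start died, and -100 means all died.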 Values without a mark were called inactive. Calls of active or inactive are those of the source. How the source made its calls: active means growth percent below 10; inactive means the rest.

Assays:
Test in all cases: NCI-60 one-dose screen, 48 h (100 = growth as untreated, 0 = no growth, -100 = all killed)
Conditions in all cases: 10 µM unless noted
NCI-H23 lung = system: NCI-H23 lung
NCI-H226 lung = system: NCI-H226 lung
NCI-H322M lung = system: NCI-H322M lung
HOP-62 NSCLC = system: HOP-62 NSCLC
NCI-H460 lung = system: NCI-H460 lung
HOP-92 NSCLC = system: HOP-92 NSCLC
NCI-H522 lung = system: NCI-H522 lung
A549/ATCC NSCLC = system: A549/ATCC NSCLC
786-0 renal = system: 786-0 renal
DU-145 prostate = system: DU-145 prostate
K-562 leukemia = system: K-562 leukemia
MALME-3M melanoma = system: MALME-3M melanoma
MDA-MB-231 breast = system: MDA-MB-231 breast
RXF 393 renal = system: RXF 393 renal
SF-268 CNS = system: SF-268 CNS
SF-295 CNS = system: SF-295 CNS
SF-539 CNS = system: SF-539 CNS
UACC-257 melanoma = system: UACC-257 melanoma
M14 melanoma = system: M14 melanoma
COLO 205 colon = system: COLO 205 colon

Row | SMILES | growth (NCI-H23 lung) | growth (NCI-H226 lung) | growth (NCI-H322M lung) | growth (HOP-62 NSCLC) | growth (NCI-H460 lung) | growth (HOP-92 NSCLC) | growth (NCI-H522 lung) | growth (A549/ATCC NSCLC) | growth (786-0 renal) | growth (DU-145 prostate) | growth (K-562 leukemia) | growth (MALME-3M melanoma) | growth (MDA-MB-231 breast) | growth (RXF 393 renal) | growth (SF-268 CNS) | growth (SF-295 CNS) | growth (SF-539 CNS) | growth (UACC-257 melanoma) | growth (M14 melanoma) | growth (COLO 205 colon)
1 | CCOC(=O)c1cc(C(=O)c2cc(OC)c(OC)c(OC)c2)n2ccc(-c3ccncc3)cc12 | 94.8% | 95.9% | 106% | 90.1% | 97.4% | 65.8% | 68.7% | 80% | 90.2% | 103% | 98.7% | 87.5% | 70.2% | 95.3% | 96.4% | 113% | 93.9% | 80.8% | 101% | –
2 | CCCCCCCCn1ccc2cc(NC(=O)Cn3cc(CN4CCCCC4)nn3)ccc21 | 75% | 79.4% | 17.6% | 58.6% | -50.6% (active) | – | 10.3% | 25.2% | -68.5% (active) | 52.2% | -13.5% (active) | -88.3% (active) | -37.1% (active) | -72% (active) | 21.3% | -66.5% (active) | -42.3% (active) | -49.5% (active) | -79.8% (active) | -80% (active)
3 | Cn1c(=O)c2c(nc(NC3=NS(=O)(=O)c4ccccc43)n2CC(=O)N2CCc3ccccc32)n(C)c1=O | 87.2% | 98.8% | 100% | 94.4% | 100% | – | 97.5% | 99.3% | 97.3% | 106% | 114% | 103% | 94.3% | 92.7% | 97.5% | 105% | 98.1% | 94.9% | 89.1% | 101%
4 | COc1ccc(-c2csc(N(C(=O)N3CCN(c4cc5c(cc4F)c(=O)c(C(=O)O)cn5C4CC4)CC3)c3ccccc3)n2)cc1 | 4.28% (active) | 28.5% | 4.9% (active) | 9.2% (active) | 3.65% (active) | – | -21.8% (active) | 13.6% | 19.6% | 17.6% | 14% | 9.18% (active) | 28.3% | 35.8% | 22.9% | 3.69% (active) | 9.1% (active) | 12.4% | 26.6% | 17.9%
5 | N#Cc1cccc(-c2c(-c3ccc4ccccc4c3)oc3ccccc3c2=O)c1 | 60.7% | 71.2% | 64.6% | 41.5% | 17.9% | 51.8% | 10.5% | 34.9% | 35.5% | 77.1% | 11.5% | 48.7% | 55.7% | 81.7% | 65.8% | 34.2% | 43.4% | 58.2% | 6.18% (active) | –
6 | Cc1ccc2c(n1)C(=O)c1[nH]c3ccccc3c1C2=O | -33.8% (active) | 55.7% | 31.8% | 39.5% | -50.6% (active) | – | 59.7% | -14.4% (active) | 78.1% | -86.1% (active) | 44.9% | -80.4% (active) | 32.1% | 62.7% | 66.3% | 0.15% (active) | 43% | 13.7% | -39.9% (active) | 23.9%
7 | CC1Cc2c(Cl)ncnc2N(C)c2ccc(F)cc21 (stereo not drawn) | 103% | 94.5% | 99.5% | 93.2% | 108% | 65.8% | 89.3% | 70% | 79% | 110% | 99.5% | 91.3% | 98.9% | 104% | 93.8% | 91.2% | 97.5% | 70.3% | 91.5% | –
8 | CC(C)(C)n1cc(-c2ccnc(NCCCNS(=O)(=O)c3ccc(F)cc3)c2)c(-c2cccc(F)c2)n1 | 67.5% | 60.1% | 91.3% | 92.2% | 36.1% | – | 57.2% | 43.5% | 66.7% | 77.7% | 18.1% | 85.4% | 75.6% | 68% | 74.3% | 74% | 68.7% | 89.2% | 53.8% | 32.6%
9 | CS(=O)(=O)Nc1cc(-c2ccc3ncnc(Nc4c(Cl)ccc5c4OCO5)c3c2)cnc1Cl | 0.217% (active) | 12.7% | -39% (active) | 9.21% (active) | 7.13% (active) | – | -13.8% (active) | -13.7% (active) | 0.785% (active) | 6.12% (active) | 13.6% | -29% (active) | 1.01% (active) | -45.8% (active) | -21.5% (active) | -29.8% (active) | -36.9% (active) | -3.47% (active) | -9.85% (active) | -45% (active)
10 | CN(C)c1ccc(/C=C/C(=O)c2ccc(-n3cc(CN4CCN(c5cc6c(cc5F)c(=O)c(C(=O)O)cn6C5CC5)CC4)nn3)cc2)cc1 | 80.3% | 81.7% | 77.5% | 67.3% | 32.5% | – | 48.5% | 82.2% | 33.2% | 51.7% | 21.9% | 89.2% | 65.3% | 45% | 35.7% | 81.2% | 27.9% | 88.3% | – | 105%
11 | O=C1C(Cl)=C(Oc2ccccc2)C(=O)c2ccccc21 | 85.9% | 90.8% | 83.1% | 86% | 94.4% | – | -83.3% (active) | 100% | 94.1% | 122% | 37.2% | 76.3% | 81.4% | 96.8% | 79.3% | 76.6% | 75.2% | 89.9% | 96.2% | 32.3%
12 | CC1=C(CCC(C)N(C)Cc2ccc(OCCCN3CCCC3)cc2)C(C)(C)CCC1 (stereo not drawn) | 64% | 85.5% | 55.5% | 36.6% | 5.81% (active) | – | -52.2% (active) | 37.8% | 17.3% | 65.3% | -22.2% (active) | -89.4% (active) | -43.6% (active) | -37.5% (active) | 48.2% | -4.45% (active) | -79% (active) | -74.3% (active) | -77.2% (active) | -78.8% (active)
13 | CCc1ccc(Oc2cn[nH]c2-c2ccc(OCCc3ccc(F)cc3)cc2O)cc1 | 92.8% | 96.7% | 98.6% | 114% | 94.8% | – | -36.5% (active) | 66.9% | 99.7% | 90.5% | 100% | 95.1% | 85% | 111% | 88.9% | 99.2% | 106% | 93.3% | 83.1% | 108%
14 | S=C(Nc1ccc(-c2nc(N3CCOCC3)c3cccn3n2)cc1)Nc1cccnc1 | 37.7% | 38.2% | 35.7% | 46.6% | 43.2% | – | 4.32% (active) | 24.1% | 36.7% | 18.6% | 26.2% | 24.7% | 41.3% | 17.9% | 53.1% | 25.6% | 10% | 50.9% | 32.1% | 28%
15 | COc1cc2c(c(OC)c1OC)C(=O)CC(c1cccc(NC(=O)c3ccc(Br)cc3)c1)O2 (stereo not drawn) | 51.2% | 49.2% | 72.5% | 47.2% | 57% | – | 9.27% (active) | 48.6% | 78.1% | 58.7% | 5.9% (active) | 46.6% | 37.3% | 66.3% | 57.6% | 41.8% | 79.1% | 53.1% | 20% | 55.5%
16 | CC(C)c1ccc(NC(=O)Nc2ccc(NC(=O)CCCC(=O)NOCc3ccccc3)cc2)cc1 | 98.4% | 85.2% | 90.6% | 91.2% | 77.9% | – | 71.3% | 85.3% | 101% | 94.3% | 83.4% | 82.8% | 93.9% | 109% | 95.9% | 91.2% | 75.1% | 86.5% | 97.3% | 93.4%
